From the supplement of paper PMC6897291
Counter-ions that a name gives are not always drawn.

Tested on: RIVA
Test: growth inhibition by drug plus 177Lu-lilotomab satetraxetan (1 - RLU/untreated control) (fraction); higher = stronger inhibition
Details: 10 nM; time (day): 4; 177Lu-lilotomab satetraxetan 0.5 ug/ml
Method in brief: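 RIVA or U-2932 cells, untreated or pretreated 18 h with a radiolabelled anti-CD37 antibody conjugate (~600 MBq/mg; 0.5 µg/ml RIVA, 1 µg/ml U-2932), were washed and seeded at 3,000 cells/well on plates pre-printed with the Selleck Cambridge Cancer Compound library. Doses were 10/100 nM (RIVA) or 10/1,000 nM (U-2932). RealTime-Glo luminescence was read daily from day 3 after 1 h at 37°C. Growth inhibition is 1 − RLU/mean of 48 untreated no-drug wells per plate.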

Structure (SMILES)	growth inhibition by drug plus 177Lu-lilotomab satetraxetan
Nc1nc2[nH]cc(CCc3ccc(C(=O)N[C@@H](CCC(=O)O)C(=O)O)cc3)c2c(=O)[nH]1 [Pemetrexed]	0.458
COc1cc2nccc(Oc3ccc(NC(=O)Nc4cc(C)on4)c(Cl)c3)c2cc1OC [Tivozanib (AV-951)]	0.547
CCC(=O)N1CCN(c2ccc(-n3c(=O)ccc4cnc5ccc(-c6cnc7ccccc7c6)cc5c43)cc2C(F)(F)F)CC1 [Torin 1]	0.599
COc1cccc2c1C(=O)c1c(O)c3c(c(O)c1C2=O)C[C@@](O)(C(=O)CO)C[C@@H]3O[C@H]1C[C@H](N)[C@@H](O)[C@H](C)O1 [Epirubicin Hydrochloride]	0.792
Clc1ccc(Nc2nnc(Cc3ccncc3)c3ccccc23)cc1 [Vatalanib dihydrochloride (PTK787)]	0.509
COc1cc2nccc(Oc3ccc(NC(=O)C4(C(=O)Nc5ccc(F)cc5)CC4)cc3)c2cc1OC [XL-184 free base (Cabozantinib)]	0.613
C[C@@H](O[C@H]1OCCN(Cc2n[nH]c(=O)[nH]2)[C@H]1c1ccc(F)cc1)c1cc(C(F)(F)F)cc(C(F)(F)F)c1 [Aprepitant (MK-0869)]	0.465
COc1cc2c(cc1O)CC[C@@H]1[C@@H]2CC[C@]2(C)[C@@H](O)CC[C@@H]12 [2-Methoxyestradiol]	0.534
CNCc1ccc(-c2[nH]c3cc(F)cc4c3c2CCNC4=O)cc1	0.514
CC[C@@]1(O)C(=O)OCc2c1cc1n(c2=O)Cc2cc3c(CN(C)C)c(O)ccc3nc2-1 [Topotecan HCl]	0.878
Nc1cc(C(F)(F)F)c(-c2cc(N3CCOCC3)nc(N3CCOCC3)n2)cn1	0.424
CC(C)(C)c1ccc(S(=O)(=O)/C=C/C#N)cc1	0.555
C[C@]1(c2nc3c(C(N)=O)cccc3[nH]2)CCCN1 [ABT-888 (Veliparib)]	0.488
Cc1ccc(NC(=O)c2ccc(CN3CC[C@H](N(C)C)C3)c(C(F)(F)F)c2)cc1Nc1nccc(-c2cncnc2)n1 [Bafetinib (INNO-406)]	0.623
C[C@]12CC[C@@H]3c4ccc(O)cc4CC[C@H]3[C@@H]1CCC2=O [Estrone]	0.569
O=C(c1ccc(OCCN2CCCCC2)cc1)c1c(-c2ccc(O)cc2)sc2cc(O)ccc12 [Evista (Raloxifene Hydrochloride)]	0.48
CCN(CC)CCNC(=O)c1c(C)[nH]c(/C=C2\C(=O)Nc3ccc(F)cc32)c1C [Sunitinib Malate (Sutent)]	0.452
CCOc1ccc(Nc2nc(-c3c(C)nc4ccccn34)cs2)cc1	0.602
C=CC(=O)N1CCC[C@@H](n2nc(-c3ccc(Oc4ccccc4)cc3)c3c(N)ncnc32)C1	0.828

Structure (SMILES)	growth inhibition by drug plus 177Lu-lilotomab satetraxetan
CS(=O)(=O)c1cccc(CNc2nc(Nc3ccc4c(c3)CCC(=O)N4)ncc2C(F)(F)F)c1	0.549
CC(NC(=O)c1ccccc1/N=C/c1c(O)ccc2ccccc12)c1ccccc1 (stereo not drawn) [Sirtinol]	0.472
CN(Cc1cnc2nc(N)nc(N)c2n1)c1ccc(C(=O)N[C@@H](CCC(=O)O)C(=O)O)cc1 [Abitrexate (Methotrexate)]	0.489
OCCn1cc(-c2cnc3nnn(Cc4ccc5ncccc5c4)c3n2)cn1	0.575
COc1cc(Nc2ncc(F)c(Nc3ccc4c(n3)NC(=O)C(C)(C)O4)n2)cc(OC)c1OC [R406(free base)]	0.592
COc1cccc2c1C(=O)c1c(O)c3c(c(O)c1C2=O)C[C@@](O)(C(=O)CO)C[C@@H]3O[C@H]1C[C@H](N)[C@H](O)[C@H](C)O1 [Doxorubicin (Adriamycin)]	0.879
CN(NC(=O)CC(=O)NN(C)C(=S)c1ccccc1)C(=S)c1ccccc1 [Elesclomol]	0.968
CN(C)CCOc1ccc(/C(=C(/CCCl)c2ccccc2)c2ccccc2)cc1 [Toremifene Citrate (Fareston, Acapodene)]	0.722
CN1CCN(CCOc2cc(OC3CCOCC3)c3c(Nc4c(Cl)ccc5c4OCO5)ncnc3c2)CC1 [Saracatinib (AZD0530)]	0.494
CC(C)C[C@H](NC(=O)[C@H](Cc1ccccc1)NC(=O)c1cnccn1)B(O)O [Bortezomib (Velcade)]	0.969
Cn1cncc1[C@@](N)(c1ccc(Cl)cc1)c1ccc2c(c1)c(-c1cccc(Cl)c1)cc(=O)n2C [Tipifarnib (Zarnestra)]	0.421
COC(=O)c1ccc2c(C(=Nc3ccc(N(C)C(=O)CN4CCN(C)CC4)cc3)c3ccccc3)c(O)[nH]c2c1 [BIBF1120 (Vargatef)]	0.437
CC[C@@H]1/C=C(\C)C[C@H](C)C[C@H](OC)[C@H]2O[C@@](O)(C(=O)C(=O)N3CCCC[C@H]3C(=O)O[C@H](/C(C)=C/[C@@H]3CC[C@H](Cl)[C@H](OC)C3)[C@H](C)[C@@H](O)CC1=O)[C@H](C)C[C@@H]2OC [Pimecrolimus]	0.621
CN(C)CCOc1ccc(-c2nc(-c3ccncc3)c(-c3ccc4c(c3)CC/C4=N\O)[nH]2)cc1	0.494
COc1ccc(CCN2CCN(CCCc3ccccc3)CC2)cc1OC	0.322
CNC(=O)c1cc(Oc2ccc(NC(=O)Nc3cc(C(C)(C)C)nn3-c3ccc4ncccc4c3)c(F)c2)ccn1 [DCC-2036 (Rebastinib)]	0.57
CCC(C)(C)C(=O)O[C@H]1C[C@@H](C)C=C2C=C[C@H](C)[C@H](CC[C@@H]3C[C@@H](O)CC(=O)O3)[C@H]21 [Simvastatin (Zocor)]	0.554
CCc1ccc(CCOc2ccc(CC3SC(=O)NC3=O)cc2)nc1 (stereo not drawn) [Pioglitazone (Actos)]	0.578
O=C(O)C(Cc1c[nH]c2ccccc12)N1C(=O)c2ccccc2C1=O (stereo not drawn)	0.457
